Source: PubChem BioAssay
E-sel TNF inh: TNF alpha driven E-selectin expression inhibition; HUVEC TNFa-induced E-selectin immunofluorescence, high content; inhibition, % at 2 µM; hit rate 0.71% among 120,000;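 active means inhibition above the batch mean plus 3 SD, and confirmed as a hit on visual image review, cut at about 43% in these data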;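 further: 0% = TNF-stimulated DMSO wells and 100% = unstimulated control wells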
CYP2C19 inhib: inhibitors of human CYP2C19 | P33261 | CYP2C19 Supersomes, luciferin-H EGE luminescence, 30 min | inhibition, % at 5 µM | hit rate 21% among 96,000 | AID 778;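 active means CYP2C19 inhibition above a set limit at 5 µM in the primary screen, cut at about 50% in these data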;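 further: plate controls were negative control wells for no effect and 2.5 mM tranylcypromine positive control for full effect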
Target sequence (P33261 whole entry, looked up): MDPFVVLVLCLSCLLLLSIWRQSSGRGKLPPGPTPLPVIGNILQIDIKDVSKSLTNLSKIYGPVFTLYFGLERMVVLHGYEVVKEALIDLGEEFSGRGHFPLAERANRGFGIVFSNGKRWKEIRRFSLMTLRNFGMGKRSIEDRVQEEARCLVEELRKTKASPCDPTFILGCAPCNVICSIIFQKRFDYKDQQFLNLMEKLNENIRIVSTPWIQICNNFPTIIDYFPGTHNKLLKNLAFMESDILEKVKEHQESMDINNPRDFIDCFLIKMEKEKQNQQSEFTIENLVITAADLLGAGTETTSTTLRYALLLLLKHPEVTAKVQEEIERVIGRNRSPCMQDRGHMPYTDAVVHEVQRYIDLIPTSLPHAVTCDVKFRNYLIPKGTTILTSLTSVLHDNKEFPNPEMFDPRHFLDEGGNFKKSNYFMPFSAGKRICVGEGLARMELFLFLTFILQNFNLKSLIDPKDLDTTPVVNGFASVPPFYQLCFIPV
F-actin modifier: modifiers of cytoskeleton assembly | HUVEC TNFa F-actin phalloidin imaging, high content | AID 836 | inhibition, % at 2 µM | hit rate 0.18% among 91,000;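 active means inhibition above the batch mean plus 3 SD and confirmed as a hit by visual image inspection, cut at about 30% in these data, passing the limit was not always enough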
CYP2C9 inhib: inhibitors of human CYP2C9 | P11712 | CYP2C9 Supersomes, luciferin-H conversion, luminescence | inhibition, % at 5 µM | hit rate 20% among 96,000 | AID 777;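 active means blocking of liver enzyme CYP2C9 beyond about 50% at 5 µM, limit read from the data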
CYP2C19 activ: activators of human cytochrome P450 2C19. 96,000 tested, under 10 active. recombinant CYP2C19, luciferin-H EGE luminescence; active compounds read high; 0 = fully inhibited enzyme, 1 = untreated enzyme. activation factor at 5 µM;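 active means activation factor of at least 2 at 5 µM in the primary screen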;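 further: 0 = wells with 2.5 mM tranylcypromine and 1 = vehicle-only wells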
CYP2C9 act: CYP2C9 (human) activation. recombinant CYP2C9, luciferin-H conversion, luminescence; active compounds read high; factor 1 = untreated enzyme, 0 = blocked. activation factor at 5 µM. hit rate 1.4% among 96,000;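 active means activation factor of 2 or more for CYP2C9 at a 5 µM dose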;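 further: 0 = sulfaphenazole-blocked wells and 1 = vehicle-only wells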
Starred values were filed as active, the others as inactive; · = no result given. An excerpt weighted towards active compounds, which were near 22% of everything screened.

SMILES	E-sel TNF inh	CYP2C19 inhib	F-actin modifier	CYP2C9 inhib	CYP2C19 activ	CYP2C9 act
Cc1nc(N)c(C#N)c(-c2cccnc2)c1C	-7	3	-6	-96	1	2*
O=C(c1cccn2c(=O)c3ccccc3nc12)N1CCN(c2ccccn2)CC1	·	36	-11	59*	0.6	0.4
O=c1c2ccccc2nc(-c2ccoc2)n1CCc1ccccc1	-1	58*	2	56*	0.4	0.4
C(=N\N1CCN(C2c3ccccc3-c3ccccc32)CC1)/c1ccncc1	-15	34	-34	36	0.7	0.6
COC(=O)c1ccc(-c2ccc(CNCC(O)c3ccccc3)o2)cc1 (stereo not given)	·	60*	·	28	0.4	0.7
Cc1ccc(OC(=O)CCC(=O)OCCCC(F)(F)C(F)(F)F)cc1	0	-14	-10	-7	1.1	1.1
C=CCSc1nc2ccccc2n1Cc1nnc(-c2cccs2)o1	·	67*	·	53*	0.3	0.5
CNC(=O)CSCCn1c(SCC(=O)NC)nc2ccccc2c1=O	4	8	-1	26	0.9	0.7
O=C(CCCOc1ccc(Cl)cc1)N1CCCCC1	2	98*	12	40	0	0.6
O=C(CCc1ccc(S(=O)(=O)NC2CCCCC2)cc1)NCc1ccc(Cl)cc1	3	21	-4	44	0.8	0.6
COCCCNC(=O)C(F)(F)C(F)(F)C(=O)NCCCOC	3	0	-1	-4	1	1
NS(=O)(=O)c1ccc(CCNC(=O)CSc2ccc(Cl)cc2)cc1	41	·	·	·	·	·
O=C(CN1CCN(c2nc(-c3ccc(F)cc3)cs2)CC1)Nc1ccc2c(c1)OCO2	·	45	1	47	0.6	0.5
Fc1ccc(CNn2cnnc2SCc2ccc(F)cc2)cc1	-1	·	-12	·	·	·
O=C(c1ccco1)c1cn[nH]c1-c1ccc(Cl)cc1O	·	92*	-4	51*	0.1	0.5
O=c1c2c3c(sc2nc2n1N=C(c1cccs1)CS2)CCCC3	9	-6	-11	-4	1.1	1
Cc1ccc(C(=O)CSc2nnc(-c3ccco3)n2C)cc1	-26	·	·	·	·	·
O=C(COc1ccccc1)N1CCN(c2ncccn2)CC1	13	·	·	·	·	·
CCn1c(SCC(=O)c2ccccc2)nnc1-c1cnccn1	8	54*	-9	-18	0.5	1.2
CCOc1ncccc1C(=O)OCC(=O)c1ccccc1Br	-40	·	·	·	·	·
COCCn1c(SCC(=O)N2CCc3ccccc3C2)nc2ccccc2c1=O	2	·	·	·	·	·
CCCCCn1c(=O)c(F)cn(Cc2ccc(OC)c([N+](=O)[O-])c2)c1=O	-51	12	10	52*	0.9	0.5
O=C(NCCSCc1ccccc1)c1ccc(C2SCC(=O)N2Cc2ccccc2)cc1 (stereo not given)	16	92*	-5	97*	0.1	0
CC1Cc2ccccc2N1C(=O)CSc1nnc(-c2ccccc2)c(-c2ccccc2)n1 (stereo not given)	·	85*	-6	100*	0.2	0
CCn1c(SCc2ccccc2)nnc1-c1cccs1	-13	·	-5	·	·	·
SMILES	E-sel TNF inh	CYP2C19 inhib	F-actin modifier	CYP2C9 inhib	CYP2C19 activ	CYP2C9 act
COC(=O)c1c(NC(=O)c2ccnn2C)sc(C)c1C	5	·	-8	·	·	·
N#Cc1c(NC(=O)CCN2C(=O)c3ccccc3C2=O)oc(-c2ccccc2)c1-c1ccccc1	·	30	-4	82*	0.7	0.2
Clc1ccc(SCCCCn2ccnc2)cc1	-4	100*	-6	100*	0	0
CCOC(=O)N1CCN(C(=O)/C(=C/c2ccc(OC)cc2)NC(=O)c2ccccc2)CC1	-66	72*	-10	77*	0.3	0.2
CCCCOC(=O)CSC1=C(C#N)C(c2ccc3c(c2)OCO3)CC(=O)N1 (stereo not given)	·	48	-4	57*	0.5	0.4
CC(=O)C1=C(C)Nc2ncnn2C1c1ccc(Cl)cc1Cl (stereo not given)	0	68*	-8	30	0.3	0.7
O=C(CSc1ncn(-c2ccccc2)n1)Nc1nc(-c2ccccc2)cs1	-19	·	2	·	·	·
N#CC1=C(N)N=C(SCc2ccccc2)C(C(N)=O)C12CCCCC2 (stereo not given)	10	35	-15	4	0.7	1
CN(Cc1nc(-c2ccccn2)no1)S(=O)(=O)c1ccc(Br)cc1	-16	61*	8	61*	0.4	0.4
COCC(=O)N(Cc1cc2cc(OC)ccc2[nH]c1=O)c1ccccc1	-10	8	7	20	0.9	0.8
C=CCNC(=O)C1CC(=O)N(c2ccc(OCC(=O)Nc3ccc(Cl)c(C(F)(F)F)c3)cc2)C1 (stereo not given)	1	4	-16	5	1	1
Cn1c(=O)c2c(O)cc(=O)n(-c3ccccc3)c2n(C)c1=O	·	-9	34	-16	1.1	1.2
CCOC(=O)C(CCCOc1cccc(OC)c1)C(=O)OCC	-24	90*	23	82*	0.1	0.2
COc1ccccc1N1CCN(C(=O)c2sc3nc(-c4ccccc4)cn3c2C)CC1	3	30	-5	80*	0.7	0.2
O=C1C2CC=CCC2C(=O)N1CC1CCCO1 (stereo not given)	8	-5	11	0	1.1	1
CCC(C)NS(=O)(=O)c1ccc(S(=O)(=O)N(CC(=O)Nc2ccccc2)CC2CCCO2)cc1 (stereo not given)	2	41	-4	92*	0.6	0.1
Cc1ccc2cccc(Oc3nnnn3-c3ccccc3)c2n1	·	95*	-7	1	0.1	1
CC(=O)Nc1ccc(S(=O)(=O)NCc2ccc3c(c2)cc(C)n3C)cc1	·	33	·	47	0.7	0.5
CCCCN(C(=O)NC(=O)Nc1ccccc1C)S(C)(=O)=O	33	27	17	53*	0.7	0.5
Clc1cccc(-c2nn3c(-c4ccncc4)nnc3s2)c1	·	55*	·	-6	0.5	1.1
CCOC(=O)c1c(C)[nH]c(C(=O)COC(=O)C2CC(=O)N(Cc3ccccc3)C2)c1C (stereo not given)	-27	42	·	42	0.6	0.6
COc1cc(OC)c(-c2nn3c(C4CCCCC4)nnc3s2)cc1OC	1	84*	-10	85*	0.2	0.1
COc1ccc(N(CC(=O)NCc2ccccc2)S(=O)(=O)c2c(C)noc2C)cc1	51	91*	11	44	0.1	0.6
c1ccc(OCc2nc(-c3cccs3)no2)cc1	5	74*	0	62*	0.3	0.4
CN(C)c1nccc(N(Cc2ccccc2)Cc2ccccc2)c1C#N	-10	27	19	65*	0.7	0.4
COc1ccccc1-c1c(C)nn2c(N3CCCCCC3)cc(C)nc12	·	6	4	9	0.9	0.9
CC(C)CCNC(=O)CCCOc1cc(=O)n(C)c2ccccc12	14	15	0	-6	0.8	1.1
CCCCOC(=O)Nc1cccc(Cl)c1C	19	56*	·	30	0.4	0.7
